{
  "source": "PubChem BioAssay AID577",
  "about": "(University of Pittsburgh Molecular Library Screening Center, 2007)",
  "note": "Hit rate of the full screen: of about 65,000 compounds, about 120 (0.18%) were called active. No stated cut-off is given here; in the data, active means z-score below about -3; inactive means the rest. For the sample, actives were picked, then their nearest neighbours and some compounds at random.",
  "data": [
    {"target": "Genome polyprotein (West Nile virus) (UniProt P06935)", "sequence (P06935 1371-1501 limits assumed)": "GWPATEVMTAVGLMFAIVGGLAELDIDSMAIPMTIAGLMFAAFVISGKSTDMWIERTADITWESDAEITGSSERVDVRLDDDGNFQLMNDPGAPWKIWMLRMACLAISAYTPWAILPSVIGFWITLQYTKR", "sequence (P06935 1502-1679 limits assumed)": "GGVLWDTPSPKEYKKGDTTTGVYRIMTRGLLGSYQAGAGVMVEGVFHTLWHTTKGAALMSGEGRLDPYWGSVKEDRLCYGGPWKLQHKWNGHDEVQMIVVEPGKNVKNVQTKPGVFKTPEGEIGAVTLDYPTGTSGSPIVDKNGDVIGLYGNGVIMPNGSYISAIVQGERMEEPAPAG", "assay": "inhibitors of WNV NS2B-NS3 protease, primary screen, biochemical, fluorogenic substrate (AID 577)", "conditions": "fluorogenic substrate Ex360/Em465, active compounds read low", "values": [
      {"smiles": "Cn1c(=O)cc(OCCCC(=O)N2CCN(Cc3ccc4c(c3)OCO4)CC2)c2ccccc21", "z-score": "-0.06 (inactive)"},
      {"smiles": "O=C(Cn1cnc2c(nnn2-c2ccccc2)c1=O)N1CCC(Cc2ccccc2)CC1", "z-score": "2.2 (inactive)"},
      {"smiles": "CC(=O)Oc1ccc2c(C)c(CC(C)O)c(=O)oc2c1", "note": "(stereo not given)", "z-score": "5.37 (inactive)"},
      {"smiles": "CC(NC(=O)c1ccc(Cl)cc1)C(=O)N1CCCCC1", "note": "(stereo not given)", "z-score": "-0.48 (inactive)"},
      {"smiles": "O=C(NCc1ccco1)C1CCCN(S(=O)(=O)c2cnc[nH]2)C1", "note": "(stereo not given)", "z-score": "0.15 (inactive)"},
      {"smiles": "COc1ccc(NC(=O)CN(C)S(=O)(=O)c2ccccc2)cc1OC", "z-score": "-0.74 (inactive)"},
      {"smiles": "CS(=O)(=O)c1ccc2nc(NC(=O)C3CCCCC3)sc2c1", "z-score": "-0.5 (inactive)"},
      {"smiles": "O=c1c2c(nc3n1CCCCC3)sc1c(O)cccc12", "z-score": "-0.99 (inactive)"},
      {"smiles": "COc1ccc(-c2ccc(Nc3ccc(S(=O)(=O)N4CCCC4)cc3)nn2)cc1OC", "z-score": "-0.56 (inactive)"},
      {"smiles": "CC(C)(C)c1ccc(C(=O)NCCC(=O)NCc2ccco2)cc1", "z-score": "0.25 (inactive)"},
      {"smiles": "CCOC(=O)c1sc(NC(=O)C(CC)Sc2nccn2C)nc1C", "note": "(stereo not given)", "z-score": "0.77 (inactive)"},
      {"smiles": "O=C(Nc1nnc(-c2ccc(Cl)cc2)o1)c1ccccc1Br", "z-score": "2.56 (inactive)"},
      {"smiles": "Brc1cnc(N2CCCC2)nc1N1CCCCC1", "z-score": "-0.6 (inactive)"},
      {"smiles": "CCOC(=O)N1CCN(C(=O)CN(C2CCCCC2)S(C)(=O)=O)CC1", "z-score": "-1.44 (inactive)"},
      {"smiles": "COc1ccccc1N=C1SC(C)CN1C(=O)C1CCC1", "note": "(stereo not given)", "z-score": "-0.3 (inactive)"},
      {"smiles": "C[C@H](NC(=O)NCCc1ccccc1)C(=O)O", "z-score": "0.46 (inactive)"},
      {"smiles": "COc1ccc(OC)c(-n2cc3c(=O)n(C)c(=O)n(C)c3c2)c1", "z-score": "0.45 (inactive)"},
      {"smiles": "CCOC(=O)c1ccc(Nc2cc(C)nc3nc(C)nn23)cc1", "z-score": "-0.96 (inactive)"},
      {"smiles": "COc1ccc(CC(=O)Nc2ccc(-c3nnc(-c4ccc(C)cc4)o3)cc2)cc1", "z-score": "0.17 (inactive)"},
      {"smiles": "Cc1cc2cc(CN(Cc3cccs3)Cc3nnnn3CC3CCCO3)c(=O)[nH]c2cc1C", "note": "(stereo not given)", "z-score": "-0.04 (inactive)"},
      {"smiles": "C=CCOc1ccc(/C=N/n2cncn2)cc1OC", "z-score": "1.7 (inactive)"},
      {"smiles": "Cc1ccc(NC(=O)C2CC(c3ccc(F)cc3)=NO2)cc1", "note": "(stereo not given)", "z-score": "-0.46 (inactive)"},
      {"smiles": "O=C(O)C1C2C=CC(C2)C1C(=O)N1CCN(CCO)CC1", "note": "(stereo not given)", "z-score": "0.43 (inactive)"},
      {"smiles": "Cc1cc(=O)n2c3c(cccc13)CCC2", "z-score": "-0.73 (inactive)"},
      {"smiles": "CC(C)CNS(=O)(=O)c1ccc(OCC(=O)Nc2ccc3c(c2)OCO3)c(Cl)c1", "z-score": "0.53 (inactive)"},
      {"smiles": "CCCC(=O)Nc1cccc(-c2cn3ccsc3n2)c1", "z-score": "-1.1 (inactive)"},
      {"smiles": "COc1ccc(-c2cn3ccsc3n2)cc1", "z-score": "-7.48 (active)"},
      {"smiles": "Cc1ccc2c(c1)NCC(C(=O)NC1CCC(C)CC1)O2", "note": "(stereo not given)", "z-score": "0.12 (inactive)"},
      {"smiles": "COCCCN(C(=O)Cn1ncc2c(=O)oc3ccc(C)cc3c21)C(C)c1ccncc1", "note": "(stereo not given)", "z-score": "-0.67 (inactive)"},
      {"smiles": "CCOc1ccccc1Oc1cn[nH]c1-c1ccc(OC)cc1O", "z-score": "-0.64 (inactive)"},
      {"smiles": "O=C(CC1(O)C(=O)N(CN2CCOCC2)c2ccccc21)c1ccccc1", "note": "(stereo not given)", "z-score": "2.57 (inactive)"},
      {"smiles": "CC(=NCc1ccco1)C1=C(O)c2ccccc2C1=O", "z-score": "0.81 (inactive)"},
      {"smiles": "Cc1c(C(=O)NCC2CCCO2)sc2nc(-c3ccccc3)cn12", "note": "(stereo not given)", "z-score": "0.86 (inactive)"},
      {"smiles": "COc1cccc(-c2nn(C)c3sc(C(=O)N4CCN(c5ccccc5)CC4)cc23)c1", "z-score": "-0.13 (inactive)"},
      {"smiles": "Cc1oc(CC(C)C)c(CN2CCCC2)c1C(=O)O", "z-score": "0.09 (inactive)"},
      {"smiles": "O=C(O)C1CC(=O)N(Cc2cccnc2)C1", "note": "(stereo not given)", "z-score": "-0.77 (inactive)"},
      {"smiles": "Cn1cccc1Cc1nnc(SCC(=O)NCCc2ccccc2)n1-c1ccc(F)cc1", "z-score": "-0.68 (inactive)"},
      {"smiles": "c1ccc(-c2noc(-c3cccs3)n2)nc1", "z-score": "-0.18 (inactive)"},
      {"smiles": "O=C(COc1ccc(Cl)cc1)Nc1ccccc1CO", "z-score": "1.62 (inactive)"},
      {"smiles": "CC(=O)N1CSCC1C(=O)O", "note": "(stereo not given)", "z-score": "-5.15 (active)"},
      {"smiles": "CCn1cc(C(=O)NC2CCCCCC2)c(=O)c2cc(S(=O)(=O)N3CCCCC3)ccc21", "z-score": "-1.17 (inactive)"},
      {"smiles": "c1ccc(-c2cc(-c3nnc4sc(-c5ccccn5)nn34)[nH]n2)cc1", "z-score": "-1.41 (inactive)"},
      {"smiles": "COc1cccc(-c2nc(S(=O)(=O)c3ccccc3)c(N3CCOCC3)o2)c1", "z-score": "-0.88 (inactive)"},
      {"smiles": "CCOc1ccccc1Nc1nnc(SCC(=O)Nc2cc(C)on2)s1", "z-score": "-1.46 (inactive)"},
      {"smiles": "O=C(CC1OC(=O)c2ccccc21)NC1CCCCC1", "note": "(stereo not given)", "z-score": "-0.53 (inactive)"},
      {"smiles": "O=C(Cc1c(F)cccc1Cl)N1CCN(C(=O)c2ccco2)CC1", "z-score": "0.71 (inactive)"},
      {"smiles": "CCOc1ccc(NC(=O)Nc2cc(C)on2)cc1", "z-score": "0.95 (inactive)"},
      {"smiles": "O=C1CC(Cc2ccccc2)C(=O)N1c1ccc(Cl)cn1", "note": "(stereo not given)", "z-score": "-1.5 (inactive)"},
      {"smiles": "CCCOc1ccc(NC(=O)C2CCCNC2=O)cc1", "note": "(stereo not given)", "z-score": "0.11 (inactive)"},
      {"smiles": "CCOC(=O)Cn1c(CN(Cc2ccccc2)Cc2ccccc2)nc2c1c(=O)[nH]c(=O)n2C", "z-score": "1.45 (inactive)"},
      {"smiles": "COc1ccc(NC(=O)Nc2cccc3cccnc23)cc1", "z-score": "-0.61 (inactive)"},
      {"smiles": "CC(=O)Nc1cccc2c1[n+]([O-])c(C)c(C)[n+]2[O-]", "z-score": "1.06 (inactive)"},
      {"smiles": "CCn1cc(C(=O)NCc2ccc(OC)cc2OC)c(=O)c2ccc(C)nc21", "z-score": "0.31 (inactive)"},
      {"smiles": "O=C(NC1CCCCC1)N1CCc2[nH]c3ccccc3c2C1", "z-score": "0.65 (inactive)"},
      {"smiles": "Cn1c(=O)[nH]c(=O)c2c1nc(NCCCn1ccnc1)n2Cc1cccc(Br)c1", "z-score": "-0.12 (inactive)"},
      {"smiles": "Clc1ccc(C=NC23CN4CN(CN(C4)C2)C3)cc1", "z-score": "1.48 (inactive)"},
      {"smiles": "O=C(Cn1c(-c2ccccn2)nc2ccccc21)NCCN1CCOCC1", "z-score": "0.41 (inactive)"},
      {"smiles": "CCCCN(CC)C(=O)CN(C)S(=O)(=O)c1cccc2nsnc12", "z-score": "1.67 (inactive)"},
      {"smiles": "CCOC(=O)C1CCCN(C(=O)CN(c2ccc(OC)cc2)S(=O)(=O)c2c(C)noc2C)C1", "note": "(stereo not given)", "z-score": "-0.04 (inactive)"},
      {"smiles": "Fc1ccc(OCc2nn3c(Cn4nnc5ccccc54)nnc3s2)cc1", "z-score": "1.56 (inactive)"}
    ]}
  ]
}
